The supplement of paper PMC10849652
The full data set covers some 8,800 targets. This sample favours those with a hit. About 0.5% of all pairs of compound and target were hits. A number with no mark means an inactive call.

How the values were obtained:
Assay in all cases: log2 fold change, soluble protein after heating vs DMSO (PISA); higher = thermal stabilisation; K562 lysate, 10 uM; active = over 0.2 and 3.5 SD of the protein, either way, in both replicates (recomputed)
alvocidib = compound: CN1CC[C@H](c2c(O)cc(O)c3c(=O)cc(-c4ccccc4Cl)oc23)[C@H](O)C1 [alvocidib]
Method in brief: (§1)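 To prepare the extract, K562 pellets were dounce-homogenised in PBS pH 7.4 with 1 mM MgCl2, giving crude material at 1 mg/mL protein. This was treated with 10 μM compound for 30 min, then heated in aliquots for 3 min over 48°C-58°C before pooling and addition of NP-40 to 0.5% at 4°C. Centrifugation at 21,000xg for 90 min left soluble protein in the supernatant, which TMTpro 16plex LC-MS/MS quantified with equalised channel sums. Results are log-two fold changes in thermal stability compared with solvent controls, from duplicates.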

Tubastatin A = compound: CN1CCc2c(c3ccccc3n2Cc2ccc(C(=O)NO)cc2)C1 [Tubastatin A]
Method in brief: as §1

[1] = compound: CNC(=O)C1=CC=CC=C1NC2=NC(=NC=C2Cl)NC3=C(C=C(C=C3)N4CCOCC4)OC
Method in brief: as §1

defactinib = compound: CNC(=O)c1ccc(Nc2ncc(C(F)(F)F)c(NCc3nccnc3N(C)S(C)(=O)=O)n2)cc1 [defactinib]
Method in brief: as §1

[2] = compound: CNc1nc(-c2ccc3c(N)n[nH]c3c2)cc(N2C[C@@H](C(=O)NC3CCCCC3)CC[C@H]2C)n1
Method in brief: as §1

encorafenib = compound: COC(=O)N[C@@H](C)CNc1nccc(-c2cn(C(C)C)nc2-c2cc(Cl)cc(NS(C)(=O)=O)c2F)n1 [encorafenib]
Method in brief: as §1

[3] = compound: COC(=O)[C@H](CCSC)NC(=O)C1=C(C=C(C=C1)NC[C@H](CS)N)C2=CC=CC=C2
Method in brief: as §1

alisertib = compound: COc1cc(Nc2ncc3c(n2)-c2ccc(Cl)cc2C(c2c(F)cccc2OC)=NC3)ccc1C(=O)O [alisertib]
Method in brief: as §1

[4] = compound: COc1cc2nc(-c3cc(F)ccc3O)nc(N[C@@H]3CNC[C@H]3C(C)(C)O)c2cc1OC
Method in brief: as §1

gefitinib = compound: COc1cc2ncnc(Nc3ccc(F)c(Cl)c3)c2cc1OCCCN1CCOCC1 [gefitinib]
Method in brief: as §1

lapatinib = compound: CS(=O)(=O)CCNCc1ccc(-c2ccc3ncnc(Nc4ccc(OCc5cccc(F)c5)c(Cl)c4)c3c2)o1 [lapatinib]
Method in brief: as §1

pictilisib = compound: CS(=O)(=O)N1CCN(Cc2cc3nc(-c4cccc5[nH]ncc45)nc(N4CCOCC4)c3s2)CC1 [pictilisib]
Method in brief: as §1

crizotinib = compound: C[C@@H](Oc1cc(-c2cnn(C3CCNCC3)c2)cnc1N)c1c(Cl)ccc(F)c1Cl [crizotinib]
Method in brief: as §1

[5] = compound: C[C@H](C1=CC=C(C=C1)C(=O)NC2=C3C=CNC3=NC=C2)N
Method in brief: as §1

duvelisib = compound: C[C@H](Nc1ncnc2nc[nH]c12)c1cc2cccc(Cl)c2c(=O)n1-c1ccccc1 [duvelisib]
Method in brief: as §1

gandotinib = compound: Cc1cc(Nc2cc(CN3CCOCC3)c3nc(C)c(Cc4ccc(Cl)cc4F)n3n2)n[nH]1 [gandotinib]
Method in brief: as §1

tozasertib = compound: Cc1cc(Nc2cc(N3CCN(C)CC3)nc(Sc3ccc(NC(=O)C4CC4)cc3)n2)n[nH]1 [tozasertib]
Method in brief: as §1

doramapimod = compound: Cc1ccc(-n2nc(C(C)(C)C)cc2NC(=O)Nc2ccc(OCCN3CCOCC3)c3ccccc23)cc1 [doramapimod]
Method in brief: as §1

bafetinib = compound: Cc1ccc(NC(=O)c2ccc(CN3CC[C@H](N(C)C)C3)c(C(F)(F)F)c2)cc1Nc1nccc(-c2cncnc2)n1 [bafetinib]
Method in brief: as §1

[6] = compound: Cc1cccc(CC(=O)N2CCc3c2ccc(-c2cn(C)c4ncnc(N)c24)c3F)n1
Method in brief: as §1

UniProt P49917, sequence (P49917 whole entry, looked up): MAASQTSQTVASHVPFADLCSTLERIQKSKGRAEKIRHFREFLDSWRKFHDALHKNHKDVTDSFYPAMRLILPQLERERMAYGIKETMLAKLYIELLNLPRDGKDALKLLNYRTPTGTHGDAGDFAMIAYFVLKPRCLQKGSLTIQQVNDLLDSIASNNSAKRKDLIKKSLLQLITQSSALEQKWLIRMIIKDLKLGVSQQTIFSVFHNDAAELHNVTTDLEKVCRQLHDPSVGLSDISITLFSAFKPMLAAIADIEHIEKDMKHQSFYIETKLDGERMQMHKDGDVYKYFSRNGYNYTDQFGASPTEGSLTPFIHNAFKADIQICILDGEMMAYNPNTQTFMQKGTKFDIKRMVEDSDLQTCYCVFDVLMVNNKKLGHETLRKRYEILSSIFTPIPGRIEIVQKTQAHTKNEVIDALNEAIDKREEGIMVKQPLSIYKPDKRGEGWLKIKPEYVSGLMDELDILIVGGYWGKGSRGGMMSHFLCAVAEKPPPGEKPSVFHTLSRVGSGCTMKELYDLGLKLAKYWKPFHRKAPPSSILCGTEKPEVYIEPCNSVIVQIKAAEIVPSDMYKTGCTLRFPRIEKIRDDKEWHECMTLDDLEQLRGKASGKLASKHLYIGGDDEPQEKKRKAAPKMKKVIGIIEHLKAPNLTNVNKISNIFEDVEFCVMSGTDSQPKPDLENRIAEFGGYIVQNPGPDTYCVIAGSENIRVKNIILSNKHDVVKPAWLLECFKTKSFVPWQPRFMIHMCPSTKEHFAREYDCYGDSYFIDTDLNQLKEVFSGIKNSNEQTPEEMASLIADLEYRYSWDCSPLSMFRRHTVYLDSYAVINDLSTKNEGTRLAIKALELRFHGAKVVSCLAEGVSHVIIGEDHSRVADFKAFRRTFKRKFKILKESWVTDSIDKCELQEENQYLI
UniProt Q14739, sequence (Q14739 whole entry, looked up): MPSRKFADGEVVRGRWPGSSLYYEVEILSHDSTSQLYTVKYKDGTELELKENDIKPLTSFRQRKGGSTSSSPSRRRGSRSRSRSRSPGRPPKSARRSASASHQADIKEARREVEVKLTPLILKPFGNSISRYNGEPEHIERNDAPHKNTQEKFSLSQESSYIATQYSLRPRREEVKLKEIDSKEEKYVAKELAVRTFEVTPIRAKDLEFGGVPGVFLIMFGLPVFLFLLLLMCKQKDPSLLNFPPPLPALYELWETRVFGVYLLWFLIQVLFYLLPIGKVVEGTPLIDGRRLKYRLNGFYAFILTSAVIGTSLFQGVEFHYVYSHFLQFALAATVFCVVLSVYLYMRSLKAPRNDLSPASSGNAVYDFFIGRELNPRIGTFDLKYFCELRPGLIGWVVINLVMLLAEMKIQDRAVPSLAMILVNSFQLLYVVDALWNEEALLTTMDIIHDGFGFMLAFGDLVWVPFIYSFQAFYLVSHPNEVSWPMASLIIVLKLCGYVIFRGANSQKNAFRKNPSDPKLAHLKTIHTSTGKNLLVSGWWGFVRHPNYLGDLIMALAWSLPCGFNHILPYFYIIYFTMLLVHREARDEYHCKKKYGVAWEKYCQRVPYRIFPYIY
UniProt P45983, sequence (P45983 whole entry, looked up): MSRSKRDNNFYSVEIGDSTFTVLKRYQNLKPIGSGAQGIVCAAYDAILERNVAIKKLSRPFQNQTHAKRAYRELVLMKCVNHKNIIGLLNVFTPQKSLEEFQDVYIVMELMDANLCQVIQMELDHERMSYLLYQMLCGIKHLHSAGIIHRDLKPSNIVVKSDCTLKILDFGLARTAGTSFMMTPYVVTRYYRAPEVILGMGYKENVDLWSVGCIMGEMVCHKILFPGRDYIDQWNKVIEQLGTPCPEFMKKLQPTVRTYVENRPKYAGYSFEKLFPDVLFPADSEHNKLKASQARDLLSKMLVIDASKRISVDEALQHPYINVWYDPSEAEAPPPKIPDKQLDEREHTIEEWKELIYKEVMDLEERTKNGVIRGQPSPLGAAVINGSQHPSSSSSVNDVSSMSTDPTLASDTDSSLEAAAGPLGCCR
UniProt Q96G25, sequence (Q96G25 whole entry, looked up): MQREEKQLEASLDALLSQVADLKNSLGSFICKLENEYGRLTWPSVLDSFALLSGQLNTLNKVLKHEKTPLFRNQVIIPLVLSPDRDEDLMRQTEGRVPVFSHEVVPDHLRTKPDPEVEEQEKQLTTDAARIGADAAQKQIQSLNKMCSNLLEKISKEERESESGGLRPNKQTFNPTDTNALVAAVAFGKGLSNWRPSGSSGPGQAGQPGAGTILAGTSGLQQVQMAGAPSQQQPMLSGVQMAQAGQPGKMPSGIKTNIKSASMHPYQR
UniProt Q8WVR3, sequence (Q8WVR3 whole entry, looked up): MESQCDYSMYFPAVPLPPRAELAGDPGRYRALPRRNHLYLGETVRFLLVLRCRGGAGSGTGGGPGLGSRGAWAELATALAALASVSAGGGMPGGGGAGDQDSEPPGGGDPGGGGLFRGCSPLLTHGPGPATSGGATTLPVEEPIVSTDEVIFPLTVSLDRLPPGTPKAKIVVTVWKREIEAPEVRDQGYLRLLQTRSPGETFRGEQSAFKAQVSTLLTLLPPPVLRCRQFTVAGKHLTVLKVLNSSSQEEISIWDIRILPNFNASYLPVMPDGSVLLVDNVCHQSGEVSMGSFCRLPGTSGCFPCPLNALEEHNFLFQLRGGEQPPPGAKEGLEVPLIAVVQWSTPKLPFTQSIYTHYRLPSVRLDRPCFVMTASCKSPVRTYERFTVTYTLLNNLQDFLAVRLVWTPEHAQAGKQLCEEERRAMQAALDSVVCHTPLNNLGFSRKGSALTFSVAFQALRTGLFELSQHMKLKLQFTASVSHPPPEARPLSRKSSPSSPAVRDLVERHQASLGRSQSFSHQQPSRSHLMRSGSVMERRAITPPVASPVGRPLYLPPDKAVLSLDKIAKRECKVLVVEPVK
UniProt Q13601, sequence (Q13601 whole entry, looked up): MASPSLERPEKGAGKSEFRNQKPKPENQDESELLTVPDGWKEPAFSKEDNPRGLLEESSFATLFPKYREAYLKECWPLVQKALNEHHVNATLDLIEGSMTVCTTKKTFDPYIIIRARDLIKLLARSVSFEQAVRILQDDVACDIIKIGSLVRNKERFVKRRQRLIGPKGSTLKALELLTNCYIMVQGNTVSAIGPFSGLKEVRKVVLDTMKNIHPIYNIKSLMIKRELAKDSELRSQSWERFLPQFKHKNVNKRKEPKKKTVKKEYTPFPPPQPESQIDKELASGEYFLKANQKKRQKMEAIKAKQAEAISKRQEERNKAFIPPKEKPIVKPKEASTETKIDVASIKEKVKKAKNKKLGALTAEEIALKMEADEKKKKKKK
UniProt P28838, sequence (P28838 whole entry, looked up): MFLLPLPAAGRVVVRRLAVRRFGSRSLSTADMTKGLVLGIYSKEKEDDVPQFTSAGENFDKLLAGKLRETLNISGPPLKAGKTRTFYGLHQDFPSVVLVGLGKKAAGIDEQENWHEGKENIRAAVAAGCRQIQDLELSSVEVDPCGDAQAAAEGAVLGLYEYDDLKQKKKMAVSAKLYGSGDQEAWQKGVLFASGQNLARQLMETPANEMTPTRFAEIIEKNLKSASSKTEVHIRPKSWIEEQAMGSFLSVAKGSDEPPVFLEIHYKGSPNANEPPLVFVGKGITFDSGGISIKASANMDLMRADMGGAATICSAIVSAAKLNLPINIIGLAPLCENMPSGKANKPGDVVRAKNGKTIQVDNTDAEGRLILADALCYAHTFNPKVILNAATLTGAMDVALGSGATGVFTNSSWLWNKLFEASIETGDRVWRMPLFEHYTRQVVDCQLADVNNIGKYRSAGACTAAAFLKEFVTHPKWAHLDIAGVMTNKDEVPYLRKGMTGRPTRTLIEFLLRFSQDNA
UniProt O14733, sequence (O14733 whole entry, looked up): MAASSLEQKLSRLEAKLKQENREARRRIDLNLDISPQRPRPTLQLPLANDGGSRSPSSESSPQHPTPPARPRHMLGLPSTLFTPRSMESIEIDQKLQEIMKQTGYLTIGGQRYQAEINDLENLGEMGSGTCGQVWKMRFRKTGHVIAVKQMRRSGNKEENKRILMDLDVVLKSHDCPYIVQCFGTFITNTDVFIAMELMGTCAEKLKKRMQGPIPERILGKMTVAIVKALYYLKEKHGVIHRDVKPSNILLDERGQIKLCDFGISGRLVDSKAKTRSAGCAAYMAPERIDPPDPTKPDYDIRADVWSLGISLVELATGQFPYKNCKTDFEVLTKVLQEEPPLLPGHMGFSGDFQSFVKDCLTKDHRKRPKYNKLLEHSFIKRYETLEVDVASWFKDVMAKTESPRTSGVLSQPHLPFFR
UniProt Q9P0L2, sequence (Q9P0L2 whole entry, looked up): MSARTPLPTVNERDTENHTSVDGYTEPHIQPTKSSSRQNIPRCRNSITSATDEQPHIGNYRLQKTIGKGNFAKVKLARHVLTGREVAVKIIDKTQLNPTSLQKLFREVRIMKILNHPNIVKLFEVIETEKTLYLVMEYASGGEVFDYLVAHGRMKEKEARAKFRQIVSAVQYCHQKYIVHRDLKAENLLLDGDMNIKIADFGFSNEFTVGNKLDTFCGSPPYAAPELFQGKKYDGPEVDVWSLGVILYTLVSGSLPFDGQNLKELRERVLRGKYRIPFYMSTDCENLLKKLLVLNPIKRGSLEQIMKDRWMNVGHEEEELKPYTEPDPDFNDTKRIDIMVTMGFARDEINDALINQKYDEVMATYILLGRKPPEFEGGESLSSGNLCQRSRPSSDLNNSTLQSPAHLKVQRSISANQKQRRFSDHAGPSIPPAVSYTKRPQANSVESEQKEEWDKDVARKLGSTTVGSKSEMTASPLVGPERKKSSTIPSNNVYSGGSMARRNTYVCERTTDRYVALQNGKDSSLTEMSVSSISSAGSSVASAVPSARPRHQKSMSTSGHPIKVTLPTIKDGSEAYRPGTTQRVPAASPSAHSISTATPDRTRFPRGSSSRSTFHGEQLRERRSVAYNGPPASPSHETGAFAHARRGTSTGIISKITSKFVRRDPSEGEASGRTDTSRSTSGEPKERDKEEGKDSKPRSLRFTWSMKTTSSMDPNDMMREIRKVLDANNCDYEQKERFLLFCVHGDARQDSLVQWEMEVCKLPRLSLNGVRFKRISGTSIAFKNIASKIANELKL

Target | log2 fold change (alvocidib) | log2 fold change (Tubastatin A) | log2 fold change [1] | log2 fold change (defactinib) | log2 fold change [2] | log2 fold change (encorafenib) | log2 fold change [3] | log2 fold change (alisertib) | log2 fold change [4] | log2 fold change (gefitinib) | log2 fold change (lapatinib) | log2 fold change (pictilisib) | log2 fold change (crizotinib) | log2 fold change [5] | log2 fold change (duvelisib) | log2 fold change (gandotinib) | log2 fold change (tozasertib) | log2 fold change (doramapimod) | log2 fold change (bafetinib) | log2 fold change [6]
LARS (UniProt Q9P2J5) | 0.051 | -0.153 | 0.006 | 0.023 | -0.054 | 0.001 | 0.097 | 0.01 | -0.013 | -0.007 | -0.004 | -0.015 | -0.043 | 0.047 | -0.013 | -0.081 | 0.012 | -0.009 | -0.048 | -0.005
KRR1 (UniProt Q13601) | 0.028 | -0.033 | -0.054 | 0.01 | -0.005 | 0.092 | 0.023 | 0.032 | 0.046 | -0.014 | -0.039 | 0.03 | -0.228 | 0.05 | -0.037 | -0.097 | -0.038 | 0.127 | -0.039 | 0.002
MARK1 (UniProt Q9P0L2) | -0.053 | -0.087 | -0.27 | -0.267 | 0.072 | 0.075 | 0.226 | -0.007 | -0.134 | -0.004 | 0.037 | -0.065 | -0.175 | 0.026 | -0.002 | -0.192 | -0.084 | 0.155 | -0.034 | 0.05
MED8 isoform 2 (UniProt Q96G25) | 0.026 | -0.048 | 0.023 | -0.009 | 0.045 | 0.056 | -0.113 | -0.07 | 0.059 | -0.038 | 0.005 | -0.051 | 0.014 | 0.269 (active) | 0.023 | -0.026 | 0.047 | 0.069 | -0.031 | -0.044
MICB, A0A140T979 | 0.01 | -0.005 | -0.09 | 0.021 | 0.084 | -0.027 | -0.506 (active) | -0.043 | 0.804 (active) | -0.012 | -0.169 | -0.074 | -0.067 | -0.042 | 0.052 | 0.011 | -0.177 | -0.003 | -0.001 | 0.027
LAP3 (UniProt P28838) | -0.249 | 0.082 | 0.069 | -0.063 | 0.191 | 0.006 | 0.004 | -0.02 | 0.038 | -0.004 | -0.021 | 0.003 | -0.102 | -0.531 (active) | 0.034 | 0.385 (active) | -0.126 | 0.02 | 0.014 | 0.331 (active)
MAP11 (UniProt Q8WVR3) | -0.117 | -0.091 | 0.021 | 0.076 | 0.004 | -0.058 | -0.084 | -0.001 | -0.025 | -0.046 | -0.047 | -0.028 | -0.011 | -0.102 | -0.04 | -0.06 | -0.024 | -0.024 | -0.021 | 0.001
MAPK9 (UniProt P45984) | 0.028 | -0.064 | 0.44 (active) | 0.056 | 0.006 | 0.17 | -0.019 | -0.021 | 0.006 | 0.027 | 0.001 | 0.088 | -0.021 | 0.026 | 0.006 | 0.035 | 0.033 | 0.192 | -0.011 | -0.15
KPNA2 (UniProt P52292) | 0.018 | -0.083 | -0.012 | 0.012 | -0.013 | -0.005 | 0.122 | 0.008 | -0.017 | 0.003 | -0.016 | 0.024 | -0.063 | -0.001 | 0.011 | -0.066 | 0.017 | 0.003 | -0.028 | 0.05
LBR (UniProt Q14739) | 0.072 | 0.025 | -0.063 | 0.04 | -0.002 | -0.021 | 0.027 | 0.071 | 0.001 | -0.094 | -0.071 | -0.068 | 0.063 | 0.159 | -0.039 | -0.285 (active) | -0.003 | -0.06 | -0.114 | -0.096
LIG4 (UniProt P49917) | 0.02 | -0.025 | -0.04 | 0.063 | 0.005 | 0.048 | 0.415 (active) | -0.049 | -0.096 | -0.069 | 0.028 | -0.245 | -0.035 | -0.064 | 0.022 | -0.07 | -0.034 | -0.037 | -0.167 | 0.073
MAPK8 isoform 3 (UniProt P45983) | 0.01 | -0.111 | 0.541 (active) | -0.07 | -0.144 | 0.135 | 0 | -0.022 | 0.003 | -0.042 | -0.042 | 0.192 | -0.089 | -0.022 | -0.07 | 0.281 | -0.007 | -0.049 | -0.014 | -0.037
LPIN1 isoform 7 (UniProt Q14693) | -0.054 | -0.05 | -0.006 | 0.003 | -0.1 | 0.089 | -0.064 | -0.028 | 0.007 | -0.04 | -0.052 | -0.082 | -0.035 | -0.069 | -0.097 | -0.005 | 0.012 | 0.013 | -0.04 | 0.097
MAP2K7 isoform 4 (UniProt O14733) | 0.023 | -0.15 | 0.023 | -0.035 | 0.036 | -0.059 | 0.177 | 0.006 | -0.009 | -0.08 | 0.004 | 0.204 | -0.05 | 0.081 | -0.048 | -0.042 | -0.04 | 0.052 | -0.06 | 0.002
MLH1 (UniProt P40692) | 0.011 | -0.167 | -0.039 | 0.004 | -0.013 | 0.044 | 0.129 | -0.01 | 0.048 | -0.053 | -0.006 | 0.001 | -0.085 | -0.035 | 0.016 | -0.04 | -0.043 | 0.013 | -0.063 | 0.038
KNSTRN (UniProt Q9Y448) | 0.001 | -0.062 | 0.038 | -0.029 | 0.053 | 0.074 | -0.264 (active) | 0.043 | -0.016 | -0.022 | 0.013 | 0.05 | 0.029 | 0.065 | -0.009 | -0.024 | 0.026 | -0.052 | 0.024 | -0.056
